# Assay results: PubChem BioAssay (NCI)
# This is part of a sample that, as a whole, favours compounds with a hit. Of some 83,000 tested, about 20% had one in any assay.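 Negative percent growth values reflect cell death: -40 means 40% of the cells present at the start died, and -100 means all died.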 Unmarked numbers belong to inactive results. Activity calls are given as the source filed them. Rule for the calls: active = growth percent below 10; inactive = the rest.
# Key:
# Test in all cases: NCI-60 one-dose screen, 48 h (100 = growth as untreated, 0 = no growth, -100 = all killed)
# Settings in all cases: 10 µM unless noted
# EKVX NSCLC = test system: EKVX NSCLC
# SN12C renal = test system: SN12C renal
# ACHN renal = test system: ACHN renal
# CAKI-1 renal = test system: CAKI-1 renal
# A498 renal = test system: A498 renal
# CCRF-CEM leukemia = test system: CCRF-CEM leukemia
# MOLT-4 leukemia = test system: MOLT-4 leukemia
# TK-10 renal = test system: TK-10 renal
# UO-31 renal = test system: UO-31 renal
Structure (SMILES),growth (EKVX NSCLC),growth (SN12C renal),growth (ACHN renal),growth (CAKI-1 renal) [%],growth (A498 renal),growth (CCRF-CEM leukemia),growth (MOLT-4 leukemia),growth (TK-10 renal) [%],growth (UO-31 renal)
Nc1nc2c(c(=O)[nH]1)C1(C(=O)Nc3ccccc31)c1c(nc(N)[nH]c1=O)N2,104%,103%,105%,102,108%,105%,90%,,
CN(C)CCCNc1nn2c(=O)c3ccccc3nc2c2ccccc12,53.5%,58.3%,29.9%,20.8,92%,30.3%,-19.6% (active),75.3,
O=C1/C(=C/c2cccc(Cl)c2)CCc2ccccc21,,95.9%,103%,76.9,,,83.3%,85.9,76.1%
Cc1sc2nc(N3CCCCC3)[nH]c(=O)c2c1C,94.3%,99.2%,,,95%,93.7%,88.8%,106,
COc1cc(/C=C/c2cc(/C=C/c3ccc(O)c(OC)c3)n(C(=O)Cc3ccccc3)n2)ccc1O,,9.07% (active),5.4% (active),20.9,-9.09% (active),0.172% (active),1.08% (active),,-9.97% (active)
CCN(CC)CCCCCCCNc1c2ccc(Cl)cc2nc2ccc(OC)cc12,-6.42% (active),0.458% (active),-39.1% (active),,-92.1% (active),0.0912% (active),-11.3% (active),,-52% (active)
